Measured values: PubChem BioAssay AID652072 (Broad Institute, 2013)
Records with an inconclusive call do not appear. Active and inactive are the calls of the source. How the calls were made is not given here.

Assay: apoptosis induction over several timepoints, melanoma line – cell-based, LOX IMVI, luminescence, multiple timepoints, dry powder, mechanism study for HRAS target identification, dose response (AID 652072)
Details: caspase 3/7 luminescence; series mostly up to 35 µM

SMILES | outcome
C#CCCCC(=O)NCCOCCOCCOc1ccc(N(C(=O)CCl)C(C(=O)NCCc2ccccc2)c2cccs2)cc1Cl (centres undefined) | inactive
Cc1onc(C(=O)N2CCN(C(c3ccc(Cl)cc3)c3ccc(Cl)cc3)CC2)c1[N+](=O)[O-] | inactive
CCC(=O)N(c1ccc(OC)c(Cl)c1)C(C(=O)NCCc1ccccc1)c1cccs1 (centres undefined) | inactive
Cc1onc(C(=O)N2CCN(C(c3ccc(Cl)cc3)c3ccc(OCCOCCOCCNC(=O)OC(C)(C)C)cc3)CC2)c1[N+](=O)[O-] (centres undefined) | inactive
